± gives the standard deviation of the averaged measurements. Whole data set: some 25,000 sequences, median “ln(normalized median fluorescence intensity)” near 8.9, cut for the highest 2% near 10. The list comes from a sample in which the highest values are over-represented; it also holds similar and randomly drawn sequences.

The test system of this assay is PfAP2-LT AP2 domain (GST-tagged). The experiment in a line: gcPBM binding intensity (ln(normalized median fluorescence intensity)); higher = stronger DNA binding. In outline: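 An Agilent 4 × 180k array carrying primer-extended double-stranded 36-bp intergenic genomic probes and negative controls received GST-tagged P. falciparum DNA-binding domains expressed in E. coli, about 25 μg on average, for 1 h. The binding buffer contained 1× PBS, 1% milk, 0.2 mg/ml BSA, 0.5% salmon testes DNA and 0.03% Triton X-100. Binding intensity is the top Masliner-normalised natural-log median intensity across replicate spots of either probe orientation, read after Alexa488 anti-GST antibody staining and a 488 nm scan.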
Take “CATACAGATATATATACACACATACAGATAAATACA [CACACA_site4592]”: the “gcPBM binding intensity (ln)” value worked out at 9.3 ± 0.28.
The value for “TAAATAAATAAAAAAACACACATATATATATATATA [CACACA_site4029]” was 9.6 ± 0.44; that for “AAAATAAATAAATAAATAAATATATATATATATATA [XGTACX_negctrl_site345]” was 9.16 ± 0.3; that for “ATATTTTTATTTAAACGTACATACACGTTGAAAAGA [XGTACX_site4567]” was 8.43 ± 0.4.
The value for “AATAATAAATATATATATATATATATATATATATTT [CACACA_negctrl_site786]” was 9.04 ± 0.21; that for “AAAAAATAAATAAATAGTACTTTAAAAGAAAAAAAA [XGTACX_site5051]” was 8.55 ± 0.51; that for “AATATATATATATATATATATTTTTGTTAGAATATG [XGTACX_negctrl_site58]” was 8.95 ± 0.32.
The value for “GAATTAAAATAATACGTACACACATGTATAATACAT [CACACA_site1004]” was 9.21 ± 0.29.
Take “ACAGTTTGTCTGAGTAGTACATAAATACTTGAAAGG [XGTACX_site7792]”: the “gcPBM binding intensity (ln)” value was 8.79 ± 0.45.
In the case of “TTTTCTAAATTAATAATACACACTTGCTAAAATCAT [CACACA_site3207]”, the “gcPBM binding intensity (ln)” value stood at 8.47 ± 0.46.
The value for “TAATAAAATATGTACACACATACACCCATATATATA [CACACA_site1220]” was 9.21 ± 0.35.
For the sequence “TATATATATATATTATGTACTCATTTATTATCTTTT [XGTACX_site8051]”, the “gcPBM binding intensity (ln)” value was 9.04 ± 0.43.
In the case of “TATATACATACATATACACACATATATATATATATA [CACACA_site401]”, the “gcPBM binding intensity (ln)” value was 9.72 ± 0.21.
With “TATTTTTTTGTGTTTGGTACACACGTTATAAAAAAT [XGTACX_site2655]”, the “gcPBM binding intensity (ln)” value came out at 8.8 ± 0.36.
The value for “TTACACAAGGATAAAAACATATGTATGATTATATAT [CACACA_negctrl_site654]” was 8.89 ± 0.47; that for “TCTCATAGGAAACACACACACACACCCACATATATA [CACACA_site1738]” was 10.1 ± 0.11.
Take “TTATTTACAACTTCAAATTATGTGTAATACTACTAT [CACACA_negctrl_site741]”: the “gcPBM binding intensity (ln)” value came out at 8.73 ± 0.52.
On to “ATATATTATATTTAAGTGCATTAATTAAAATGCTTA [GTGCAC_site9403]”, for which the “gcPBM binding intensity (ln)” value was determined as 8.34 ± 0.36.
“TACGGACATACTAACGGACACACGTAAGAAAAAAAA [CACACA_site602]”: the “gcPBM binding intensity (ln)” value came out at 9.03 ± 0.56.
The value for “TATAATGATGATGATAGTACGTATGAGTAAGAAAAA [XGTACX_site31]” was 8.99 ± 0.54; that for “TATTAATTTATATCAACACACAAAATCAATATACTT [CACACA_site1757]” was 8.7 ± 0.42.
The value for “TATAAAAGGAAACACACACACATATATATATATATA [CACACA_site939]” was 10.2 ± 0.32; that for “AACACATACAAACACACACACAAAAAAAAAAAAAAA [CACACA_site393]” was 9.65 ± 0.49.
The value for “ATACAATAAAGGTGTACACATATATGATGCAAGATG [CACACA_site5897]” was 9.29 ± 0.52.
Regarding “AATATAAATAAAAACACACACACACCGATATATATA [CACACA_site5283]”, the “gcPBM binding intensity (ln)” value came to 10.2 ± 0.11.
The value for “ATATATATATATATATGTACATATGTCAACTGTCTA [XGTACX_site8636]” was 10.1 ± 0.43; that for “TCATAGTAGAAACACACACACACACCCATATATATA [CACACA_site1737]” was 10.1 ± 0.23.
For “AAAAAAAAAAAACACACACACAAAAAAAAATATATA [CACACA_site1105]”, the “gcPBM binding intensity (ln)” value stood at 9.85 ± 0.54.
The value for “CTTACCAAAAAACACACACACACAAAATATATAAAT [CACACA_site1870]” was 10.1 ± 0.24; that for “CATTAAACCGTGGGAGCACACACACCCACCCACCCA [CACACA_site8000]” was 9.57 ± 0.2.
The value for “ATTATTTTATATACATGTACATATTATATATAAAAG [XGTACX_site2735]” was 8.51 ± 0.42; that for “ATTTTTTTTTTTTTTTTGGGGGGGTATACTTTTAAA [CACACA_negctrl_site1020]” was 10.6 ± 0.2; that for “ACAAAAGGGGAATACACACACATATATAAATAAATA [CACACA_site7111]” was 9.59 ± 0.6.
In the case of “CAATCAACAAAACATACACACACATATATATATATA [CACACA_site8979]”, the “gcPBM binding intensity (ln)” value worked out at 10 ± 0.33.
The value for “TATATATATATATGTACACACACACCGATAAATAAA [CACACA_site8041]” was 9.69 ± 0.15; that for “AAAACAAATAGACACGCACACAAAAAAAAAAAAAAA [CACACA_site801]” was 9.38 ± 0.6.
The value for “AAATTGAATTAGTTAACACACAACTTTTATTTCATA [CACACA_site2840]” was 8.74 ± 0.4; that for “TTTATTAATAATTATACACACATATAAAATGAATAA [CACACA_site1359]” was 8.58 ± 0.51; that for GTGGTTGTAATGGTGGTGCATATTGTATATTATGTT was 9.515 ± 0.078.
The value for “TACATATATAAAAAAACACACACATATATATATATA [CACACA_site8315]” was 9.665 ± 0.021; that for “AATTAGCTCAAAGGTTGTACAAATATATTTTAATGG [XGTACX_site2352]” was 8.66 ± 0.48; that for “CTGTTTTTGTTTTAAAGTACATTGTTCAATATACAT [XGTACX_site5288]” was 8.82 ± 0.43.
As for “ACATATAAATTATATACACACAATAATATATATATA [CACACA_site1384]”, the “gcPBM binding intensity (ln)” value was 9.01 ± 0.39.
The value for “CAACATATGCATATGTGTACATATTTTATTTTCAAC [XGTACX_site2237]” was 8.82 ± 0.42; that for “TTATTATTTTATAACACACACATATATATTATATCT [CACACA_site1434]” was 9.11 ± 0.35; that for “CACGCATACAGACACACACACACACCCATATATATA [CACACA_site636]” was 10.2 ± 0.37.
The value for “TATATACACAGACACACACACACATACACGCACATA [CACACA_site6909]” was 10.1 ± 0.22; that for “AAAAAAAAAAGACACACACACATATTTATTTATATA [CACACA_site6484]” was 9.67 ± 0.4; that for “AACATTATAAGACACACACACACATATATATATATA [CACACA_site8259]” was 10.3 ± 0.3.
Take “AATGTACAAATACGTACACACATATATATATATATA [CACACA_site1542]”: the “gcPBM binding intensity (ln)” value was found to be 10.1 ± 0.18.
As to “TTTCCCATAGGAAAAACACACATATATTATATATAA [CACACA_site1981]”, the “gcPBM binding intensity (ln)” value stood at 8.57 ± 0.4.
Take AAAATTTATAGTATGGTGCATAAAAATATATATATA: the “gcPBM binding intensity (ln)” value is 8.82 ± 0.46.
Take “TTGTTTCCGATGAAAGAAAGGAAATTATAATATATC [GTGCAC_negctrl_site516]”: the “gcPBM binding intensity (ln)” value is 8.43 ± 0.44.
The value for “CCAACATGCAGACGCACACACAAAAAAAGCATGCAT [CACACA_site74]” was 9.54 ± 0.4.
The value for “CACAGACACGGACACACACACACACCGATATATATA [CACACA_site4353]” was 9.88 ± 0.24.
The value for “ACATCAAGCGGACACACACACACACCGACAGACACA [CACACA_site4361]” was 10.2 ± 0.33; that for “GGAATAACCAGACACACACACACATATAAATATGTA [CACACA_site7632]” was 10.1 ± 0.41; that for “AAAATAAAATAAAACACAAAAAAATAAAACAAAATA [CACACA_negctrl_site16]” was 8.87 ± 0.49.
On to “AAATCGTGCACGGACACATGCAGTAGCCGAGAATTA [TGCATGCA_site733]”, for which the “gcPBM binding intensity (ln)” value stood at 9.12 ± 0.38.
On to “AAAATTATTTTTATGTGTACTTATTTATTATTTATA [XGTACX_site6665]”, for which the “gcPBM binding intensity (ln)” value was found to be 8.79 ± 0.46.
Regarding “CACCCACTAATAAACACACACATATATATATATATA [CACACA_site389]”, the “gcPBM binding intensity (ln)” value is 10.3 ± 0.18.
The value for “TTGGCATACAGACACACACACACACGCCCACATATA [CACACA_site6425]” was 10.1 ± 0.38.
In the case of “ATACAAAAAGTAAAAAGTACTTAACTAAATATATAA [XGTACX_site2335]”, the “gcPBM binding intensity (ln)” value amounted to 8.74 ± 0.56.
The value for “TTTATTTATTAATACACACACACACCCAGACAAAAT [CACACA_site4292]” was 10 ± 0.099.
As to “TACATATACAGACACACACACACACCCCCACAAAAA [CACACA_site495]”, the “gcPBM binding intensity (ln)” value stood at 10.45 ± 0.099.
The value for “ACAAACAAAGAAAGAACACACATACACAAGATACCT [CACACA_site7353]” was 9.54 ± 0.26.

The values are drawn from the supplement of paper PMC11417369.
